Measurements taken from PubChem BioAssay AID1578 (Sanford-Burnham Center for Chemical Genomics, 2009).
The whole screen tested about 290,000 compounds, of which about 3,000 (1%) were called active. The sample holds actives, similar compounds and a random draw of the others, so the mix is not that of the screen. No stated cut-off is given here; in the data, active means inhibition mostly above about 36% (no sharp cut-off); inactive means mostly below about 34%.

Experiment: NOD1 signaling inhibitors, primary screen, cell-based, luminescence, uHTS (AID 1578);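 further: HEK-293T reporter cells stimulated with the NOD1 agonist gamma-tri-DAP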
Conditions: NOD1-driven NF-kB luciferase reporter cells, at 4 µM, hits give high values

| SMILES | inhibition |
| --- | --- |
| CC1=CS/C(=C(/C#N)C(=O)NCc2ccco2)N1c1ccccc1 | 4% (inactive) |
| O=C(Cn1ncc(Cl)c(Cl)c1=O)N1CCN(Cc2ccccc2)CC1 | 84.9% (active) |
| Cc1ccc(N=Nc2c(N)[nH]n3c(=O)cc(-c4ccccc4)nc23)cc1 | 76% (active) |
| CC1CCN(S(=O)(=O)c2nnc(NC(=O)c3cccc([N+](=O)[O-])c3)s2)CC1 | 30.9% (inactive) |
| CCCn1c(NCc2ccco2)nc2ccccc21 | -16.4% (inactive) |
| O=C(CSc1nccn1Cc1ccc(F)cc1)NC1CCCC1 | -2.9% (inactive) |
| C=CCSC1=NN2CCS(=O)(=O)N=C2S1 | -14.6% (inactive) |
| Cc1ccc2cc3cc(C(=O)NC4CCCCC4)oc3nc2c1 | -36.4% (inactive) |
| O=C(CCl)N(Cc1cccc([N+](=O)[O-])c1)c1cccc(Cl)c1 | 101% (active) |
| Nc1ccccc1C#Cc1ccccc1 | -30.1% (inactive) |
| CCCCOc1ccc(/C=C/C(=O)Nc2ccc([N+](=O)[O-])cc2C)cc1 | -22.5% (inactive) |
| O=[N+]([O-])c1ccc(/C=C/c2ccc3ccccc3n2)cc1 | -12.9% (inactive) |
| COC(=O)c1nn(-c2ccc3c(c2)OCO3)cc1O | -11.8% (inactive) |
| Cc1nn(C)c(Nc2ccc(Br)cc2)c1Br | 44.9% (active) |
| COc1ccc(OC)c(NC(=O)CNC(=O)Cn2cnc3sc(C)cc3c2=O)c1 | -3.5% (inactive) |
| Cc1c(CCOC(=O)c2cccc([N+](=O)[O-])c2)sc[n+]1CC(=O)c1ccccc1 | -44.5% (inactive) |
| Cc1nn(C(C)(C)C)c(OC(=O)c2ccco2)c1Sc1ccccc1 | -2.8% (inactive) |
| CCN1C(=O)N(S(=O)(=O)C(F)(F)F)[C@@H](c2ccccc2)C(C(=O)OC)=C1C | 0.6% (inactive) |
| O=C(Cc1cccs1)NNC(=S)NCc1ccco1 | -26.1% (inactive) |
| Cc1cc(-n2c(C)cc(C(=O)CCl)c2C)no1 | 46.4% (active) |
| CN(C)C1(CN=Cc2cc(Cl)cc([N+](=O)[O-])c2O)CCCCC1 | -19% (inactive) |
| CCOC(=O)c1ccccc1NC(=O)c1cn(-c2ccc(C)c(C)c2)c(=O)c2ccccc12 | 48% (inactive) |
| Cc1cc(C)c(C2C(C#N)=C(N)Oc3n[nH]c(C)c32)cc1CN1CCOCC1 (configuration not stated) | -16% (inactive) |
| O=S(=O)(/N=C(\Sc1ccc(Cl)cc1)c1ccccc1)c1ccccc1 | 3.3% (inactive) |
| CSC1=C(C#N)C(c2ccccc2Cl)C(C(=O)c2cccs2)C(O)(C(F)(F)F)N1 (configuration not stated) | -8.1% (inactive) |

| SMILES | inhibition |
| --- | --- |
| Cc1cc(-c2ccc(C(C)C)c(S(=O)(=O)N3CCN(c4ccccc4)CC3)c2)on1 | 0% (inactive) |
| COc1ccc(S(=O)(=O)NN(C)c2nc(C(F)(F)F)nc3ccccc23)cc1 | -27.6% (inactive) |
| O=C(Nc1ccccc1)C1(c2ccccc2)CC1(Cl)Cl (configuration not stated) | -28.2% (inactive) |
| COc1ccc(C(=O)C(OC(=O)CNC(=O)c2ccco2)c2ccccc2)cc1 (configuration not stated) | -7.7% (inactive) |
| CCN1CCN(C(=O)COCc2cc(-c3ccc4c(c3)OCO4)on2)CC1 | -17.7% (inactive) |
| O=C(NNC1=Nc2ccccc2SC1)c1ccccc1F | 1.9% (inactive) |
| CCNC(=O)COC(=O)c1cc(-c2ccccc2)nn1-c1ccccc1 | -16.6% (inactive) |
| O=C(N/N=C/c1c(O)n(Cc2ccccc2)c(=O)c2ccccc12)c1cccnc1 | -5.8% (inactive) |
| CNc1ccccc1C(C)(C)c1cc(-c2cccc(OC)c2)no1 | 53.1% (active) |
| O=C(COc1ccc(Cl)cc1Cl)Nc1ccccc1NS(=O)(=O)c1cccs1 | 38.6% (inactive) |
| CC1CCCCN1CCNC(=O)c1ccc2c(c1)N(Cc1ccccc1F)C(=O)c1ccccc1S2=O (configuration not stated) | -12.3% (inactive) |
| COc1ccc(C(=O)c2coc3ccc(O)c(CN4CCCCC4)c23)cc1 | 9.4% (inactive) |
| COc1ccc(OCC(=O)Nc2ccc(NC(=O)c3ccccc3Cl)c(OC)c2)cc1 | -16.9% (inactive) |
| CCc1cccc(C)c1NC(=O)C(c1ccccc1)N1CCC1=O (configuration not stated) | -22.7% (inactive) |
| O=C(C(=O)N1CCOCC1)c1cn(CCOc2ccccc2)c2ccccc12 | 1% (inactive) |
| CNC(=S)Nc1cccc2[nH]ncc12 | -6.5% (inactive) |
| CC(C)(C)c1ccc(Oc2ccc(N)cc2)cc1 | 82% (active) |
| COc1ccc(-n2nc(C(=O)NCC(=O)N3CCCC(C)C3)c3ccccc3c2=O)cc1Cl (configuration not stated) | -22.7% (inactive) |
| COC(=O)CSC1=C(C#N)C(=O)NC(c2ccccc2)S1 (configuration not stated) | 38.8% (inactive) |
| Cc1ccc(SCCC(=O)NCCSCc2ccccc2C)cc1 | -35.1% (inactive) |
| O=C(N/N=C/c1ccc([N+](=O)[O-])cc1)c1cc2ccccc2o1 | 2.4% (inactive) |
| CS(=O)(=O)N(CC(=O)Nc1cccnc1)c1ccc2c(c1)OCCO2 | -12.2% (inactive) |
| CCOC(=O)COc1ccc2c(C)cc(=O)oc2c1C(=O)c1ccccc1 | 5.9% (inactive) |
| O=C1c2ccccc2C(=O)N1c1ncc(Cc2ccc(Cl)cc2)s1 | 25.4% (inactive) |
| O=C(Nc1scc(-c2cccs2)c1C(=O)O)c1cccs1 | -40.1% (inactive) |

| SMILES | inhibition |
| --- | --- |
| COc1ccc(C(CC(=O)O)NC(=O)c2cccs2)cc1 (configuration not stated) | -11.2% (inactive) |
| COc1cc(C(C(=O)NC2CCCCC2)N(Cc2ccco2)C(=O)c2cnccn2)cc(OC)c1OC (configuration not stated) | -34.1% (inactive) |
| O=C(NNc1ccc(F)cc1F)C1CCC1 | -1.9% (inactive) |
| Cc1cc(N=CC2=C(O)CC(C)(C)CC2=O)no1 | 13.1% (inactive) |
| CCC(=O)NC(=S)Nc1cccc(Cl)c1N1CCCC1 | 55.9% (active) |
| CC(=O)NC(Cc1ccc(C)cc1)C(=O)NC1CCN(C(=O)c2ccc([N+](=O)[O-])cc2)CC1 (configuration not stated) | -4.9% (inactive) |
| CC(/C=C/c1ccccc1)=N/NC(=O)CNC(=O)c1ccc2c(c1)OCO2 | 5.3% (inactive) |
| Cc1ccccc1NC(=O)C1CCC(=O)N1 (configuration not stated) | 96.7% (active) |
| COc1ccc(N2C(=O)CC(Sc3nc4c(cc3C#N)CCC4)C2=O)cc1 (configuration not stated) | -26.6% (inactive) |
| CC(C)(C)c1cc(C(c2cccnc2)N2CCN(CCO)CC2)cc(C(C)(C)C)c1O (configuration not stated) | 67.2% (active) |
| CC(=O)Nc1cccc(NC(=O)c2ccc(C(=O)Nc3cccc(NC(C)=O)c3)nc2)c1 | -19.3% (inactive) |
| COc1cccc(N=Nc2ccc3ccccc3c2O)c1 | -81.3% (inactive) |
| Cc1nnnn1/C(=C\c1ccccc1)C(=O)OCC(=O)NC(C)(C)C | 91.3% (active) |
| C=CCOn1c(=O)c(-c2ccc(F)cc2)[n+]([O-])c2ccccc21 | 3.1% (inactive) |
| Cc1ccc2c(c1)sc1ncc(NC(=O)c3ccc(F)cc3)c(=O)n12 | -34.8% (inactive) |
| Cc1cc([N+](=O)[O-])nn1CCCC(=O)Nc1ccc(Cl)cc1Cl | -21% (inactive) |
| Cc1noc(NC(=O)c2cccc(C(F)(F)F)c2)c1Cl | -5.6% (inactive) |
| CCCN1CCN(C(=O)c2oc3c(Cl)cccc3c2C)CC1 | 11.7% (inactive) |
| Cc1cc(/C=C2/NC(=O)NC2=O)c(C)n1-c1ccccn1 | -34.5% (inactive) |
| CC(=O)Nc1cc2nn(-c3ccccc3)nc2cc1Cl | -27.6% (inactive) |
| COc1ccc(C(=O)Nc2ccc(CN3CCCCC3)cc2)cc1 | -37.1% (inactive) |
| CC1Cc2ccccc2N1C(=O)CSc1nnc2c(n1)[nH]c1ccccc12 (configuration not stated) | -0.9% (inactive) |
| CN(C)CCCN(Cc1ccccc1)C(=S)NCc1ccccc1 | -3.5% (inactive) |
| CC12CN3CC(C)(CN(C1)C3c1ccc(F)cc1)C2 (configuration not stated) | -30.5% (inactive) |
| Cc1ccc(N/N=C(/Sc2nnnn2-c2ccccc2)C(=O)c2ccccc2)cc1 | -42.4% (inactive) |

| SMILES | inhibition |
| --- | --- |
| CCCCNC(=O)NCc1cnn(C)c1C | -24.6% (inactive) |
| COc1cccc(/C=C/C(=O)c2ccc(NC3=NCCCS3)cc2)c1 | -44.4% (inactive) |
| COc1ccc(S(=O)(=O)NCc2ccc(C(=O)O)cc2)cc1 | 40.7% (active) |
| CCCCCCCCOC(=O)C(NC(=O)CCC(=O)Nc1ccc(S(N)(=O)=O)cc1)C(O)c1ccccc1 (configuration not stated) | -2.4% (inactive) |
| CN(C)c1ccc(/C=C/c2ccc3c4ccccc4ccc3[n+]2-c2ccccc2)cc1 | 71.6% (active) |
| CC1CC(NC(=O)Cc2ccc(Br)cc2)CC(C)(C)C1 (configuration not stated) | -9.8% (inactive) |
| O=C(N/N=C/c1ccc(N2CCOCC2)cc1)c1ccccc1OCCOc1ccccc1 | 58.8% (active) |
| Cc1ccc(N(CC(=O)Nc2ccc3c(c2)OCCO3)S(C)(=O)=O)cc1 | -32.2% (inactive) |
| CCN(CC)c1ccc(/C=N/NC(=O)Nc2ccccc2)cc1 | -54% (inactive) |
| CSc1ccccc1NC(=O)c1ccc(CN2CCOCC2)cc1 | -18.3% (inactive) |
| CC(C(=O)O/N=C(\N)c1ccccn1)c1ccc([N+](=O)[O-])cc1 (configuration not stated) | -16.2% (inactive) |
| c1ccc(C2=NN(c3ccccc3)C(c3ccco3)C2)cc1 (configuration not stated) | 54.1% (active) |
| COc1ccc(Cl)cc1NC(=O)CN1C(=O)CSC1=O | -3.2% (inactive) |
| Cc1ccccc1OCC(=O)N/N=C/c1c(C)nn(-c2ccccc2)c1Cl | -26.9% (inactive) |
| COc1ccc2[nH]c(=O)c(CN(CC3CCCO3)C(=S)Nc3ccccc3)cc2c1 (configuration not stated) | -31.7% (inactive) |
| COC(=O)c1ccc2c(=O)n(Cc3ccco3)c(SCC(=O)Nc3cc(C)on3)nc2c1 | -44.8% (inactive) |
| Cc1cccc(-n2cc(-c3ccccc3)c3c(N4CCOCC4)ncnc32)c1 | 56.2% (active) |
| O=C(Nc1nnc(C2CC2)s1)c1ccc(Cl)c(S(=O)(=O)N2CCc3ccccc3C2)c1 | 59% (inactive) |
| O=C1NC(=O)C2C1C(c1ccccc1)N1C3C(=O)NC(=O)C3C(c3ccccc3)N21 (configuration not stated) | 6.2% (inactive) |
| Cc1ccc(C(=O)NCc2ccc(F)cc2)cc1NC1=NC2CS(=O)(=O)CC2S1 (configuration not stated) | -41.2% (inactive) |
| Cc1ccc(S(=O)(=O)N2CCCCC2)cc1NC(=O)CSc1ncnc2ccccc12 | 58.7% (inactive) |
| Cc1ccc(Nc2nc(N)nc(CSC(=S)N3CCOCC3)n2)c(C)c1 | -10% (inactive) |
